The campaign covered roughly 360,000 compounds. About 650 (0.18%) were called active. Only a selection was taken, and actives are over-represented in it overall. Values without a mark were called inactive. No stated cut-off is given here; in the data, active means activation above about 30%; inactive means the rest.

Thyrotropin-releasing hormone receptor (Homo sapiens), sequence (P34981 whole entry, looked up): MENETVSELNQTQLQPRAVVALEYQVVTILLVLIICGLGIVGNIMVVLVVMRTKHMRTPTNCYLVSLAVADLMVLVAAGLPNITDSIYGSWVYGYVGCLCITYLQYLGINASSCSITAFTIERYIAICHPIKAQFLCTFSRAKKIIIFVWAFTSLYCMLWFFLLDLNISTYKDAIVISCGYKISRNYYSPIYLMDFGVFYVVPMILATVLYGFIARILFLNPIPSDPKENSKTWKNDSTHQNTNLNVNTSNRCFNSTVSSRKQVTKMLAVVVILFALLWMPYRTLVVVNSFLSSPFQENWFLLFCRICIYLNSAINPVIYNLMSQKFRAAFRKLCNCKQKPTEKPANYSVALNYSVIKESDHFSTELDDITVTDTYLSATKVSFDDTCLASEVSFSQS

This test addresses Thyrotropin-releasing hormone receptor (Homo sapiens) (UniProt P34981). The test can be described thus: qHTS for Small Molecule Agonists and Allosteric Enhancers of Human TRH Receptor: Primary Screen for Agonists. Further: 0% is about no effect. The note with it: TRHR cells, calcium flux fluo-8, FDSS agonist mode; at 2 µM; hits give high values. The source says: NIH Chemical Genomics Center [NCGC] NIH Molecular Libraries Probe Centers Network [MLPCN] MLPCN Grant: MH089816-01 Assay Submitter (PI): Marvin Gershengorn This project aims to identify small drug-like molecules that activate (agonists) the thyrotropin releasing hormone (TRH) receptor (TRHR) or enhance its TRH-stimulated activity (allosteric enhancers). TRHR, a drug-accessible cell surface receptor expressed in specific brain regions, and its ligand TRH have been implicated in several central nervous system disorders, including depression and anxiety. Small molecule TRHR agonists or allosteric enhancers that are metabolically stable and able to cross the blood-brain barrier might serve as probes to elucidate the roles of brain TRH receptors in animal models, and might be valuable as lead compounds for the development of drugs to treat patients with central nervous system disorders. Upon TRHR-Gq activation in TRHR cells, intracellular calcium is released from stores in the endoplasmic reticulum. […] This primary screen measures compound-induced activation of calcium release.
For the HTS assay freshly prepared cells are plated at a density of 2000/well in 3 ul of complete DMEM medium containing 10% serum in 1536-well plates and cultured over night at 37 C in a humidified incubator with 5% CO2. The next day, 2 ul of a no wash calcium dye (ABD Bioquest) was added to the cells and plates were incubated at room temperature for 1 hour. For the assay, assay plates were loaded into the FDSS kinetic plate reader. A 10 cycle (1 second/cycle) baseline measurement is taken and then the FDSS online 1536 pintool delivers 23 nl of compound library (as well as TRH controls) to the plate. The plate is measured for kinetically at 1 cycle/sec for 180 seconds and is considered to be the agonist portion of the assay (eg, compounds which activate a positive calcium response during this portion are flagged as potential agonists). Following the 180 second read, 1 ul of either an EC20 (positive modulation assay) is delivered by an onboard pipette head. Measurements are taken kinetically for an additional 180 seconds. TRHR FDSS Screening Protocol 1. Reagent, 3 uL 2000 cells/well 1536 TC treated Black plate in media containing 10% FCS 2. Time, 18 hours, 33.5C 5% CO2 (cells grown at 37C) 3. Reagent, 2 uL ABD fluo-8 Ca dye 4. Time, 30 min-1.5hrs hours, Room temp (6 plates/batch) 5. Detector, EX 480/EM 530C, FDSS 10 cycles baseline (1sec/cycle) 6. Compound, 23 nL of stock solution from library 7. Detector, EX 480/EM 530C, FDSS […] (1sec/cycle) Agonist mode 8. Compound, 1 ul EC20 of TRH made up in HEPES HBSS, 10 nM final 9. Detector, EX 480/EM 530C, FDSS 100 cycles (1sec/cycle) Potentiator mode
Turning to `CCCCN1C(=O)c2[nH]nc(-c3ccccc3O)c2C1c1cccc(OCc2ccccc2)c1` (stereo not drawn), the activation is 0.132%.
The figure for `CCOC(=O)c1cc(-c2ccc(OC)c(S(=O)(=O)Nc3ccc(OC)cc3OC)c2)on1` is 1.19%.
`Cc1c(Cl)cccc1NC(=O)N1CCN(C(=O)c2nsc3ccccc23)CC1`: the activation is -1.09%.
The figure for `NC(=O)c1ccc(NC(=O)COC(=O)C(Cc2ccccc2)NC(=O)c2ccccc2)cc1` (stereo not drawn) is -0.12%; for `C/C(=C/c1ccccc1)C(=O)N1CCN(c2ccccc2)CC1` it is -0.0779%.
The figure for `Cc1nc2ccc(S(=O)(=O)N(CC(=O)Nc3ccc(F)cc3)Cc3ccccc3)cc2s1` is -0.726%; for `CC(=O)c1ccc(NC(=O)CSc2nc(-c3ccccc3F)nc3c2c(=O)n(C)c(=O)n3C)cc1` it is 0.407%; for `Nc1c(C(=O)c2cccs2)sc2nsc(SCCN3CCCCC3)c12` it is 99.5% (active).
For the compound `CCOC(=O)c1c(C)oc2nc(C)nc(N3CCN(c4ccc(OC)cc4)CC3)c12`, the activation was -1%.
Regarding `O=C(Nc1ccc(O)c(-c2nc3ccccc3o2)c1)c1ccc(-c2cccc(Cl)c2)o1`, the activation was 0.235%.
The value for `O=C(CSc1nc(C2CC2)nc2ccccc12)Nc1ccc2c(c1)OCCO2` was -1.49%; that for `CC1CCCN(c2csc3ccc(F)cc3c2=O)C1` (stereo not drawn) was 0.824%.
The figure for `COc1cc(Br)cc2cc(S(=O)(=O)c3ccccc3)c(=O)oc12` is 0.456%; for `CCCNC(=O)c1ccc2c(c1)ncn2-c1ccc(C)cc1C` it is -0.34%; for `COc1cc(/C=C2/SC(=S)N(Cc3ccccc3)C2=O)cc(OC)c1O` it is 33.6% (active).
Regarding `CC1CCCN(c2cc3c(cc2F)c(=O)c(S(=O)(=O)c2cccc(Cl)c2)cn3Cc2ccccc2)C1` (stereo not drawn), the activation is 0.542%.
Turning to `O=C(CCCCCn1c(=O)[nH]c2ccccc2c1=O)NCCc1c[nH]c2ccccc12`, the activation is -0.335%.
As for `CCOc1cccc(CC(=O)N2CCc3c([nH]c4ccccc34)C2c2ccc(OC)cc2)c1OCC` (stereo not drawn), the activation was 0.0175%.
The value for `CCCC12CN3CC(CCC)(CN(C1)C3c1c[nH]c3ccc(OC)cc13)C2=O` (stereo not drawn) was 2.39%; that for `COc1cccc(N2CCN(S(=O)(=O)c3ccc4c(c3)CCCN4C(C)=O)CC2)c1` was -0.749%; that for `COc1ccc(CNC(=O)Cn2nnc(-c3ccccc3F)n2)cc1` was -0.359%.
The figure for `COc1ccc(NC(=O)c2ccc3oc(=O)c(S(=O)(=O)c4ccc(F)cc4)cc3c2)c(OC)c1` is -0.513%; for `C/C(=N\NC(N)=S)c1ccncc1` it is 0.334%.

The values are drawn from PubChem BioAssay AID493084 (National Center for Advancing Translational Sciences (NCATS), 2011).
